Calls of active or inactive are those of the source.
How the values were obtained:
[1] = tested on: PRMT1 (protein arginine N-methyltransferase 1); experiment: PRMT1 binders on small-molecule microarrays, primary screen, biochemical, small-molecule microarray, 635 nm fluorescence (AID 1088); settings: small-molecule microarray binding, higher = more signal;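 further: binding of Prmt1 protein to compounds spotted on small-molecule microarray slides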
[2] = yeast growth modulation, basal conditions, primary screen, YJM789 clinical isolate, OD600, 24 h (AID 1089);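 further: growth of clinical yeast isolate S. cerevisiae YJM 789 seeded 1000 cells per well; test concentration not given here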; settings: S. cerevisiae YJM789 growth, higher = more signal, called active from +8 up or from −8 down
[3] = fission yeast growth modulation, primary screen, strain 972, OD600, 24 h, no modulator (AID 1090);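 further: basal condition with compound alone and no growth modifier present; test concentration not given here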; settings: S. pombe 972 growth, higher = more signal, called active from +8 up or from −8 down
[4] = S. cerevisiae growth modulation with rapamycin, primary screen, strain BY4716, OD600, 96 h (AID 1091); settings: higher = more signal, called active from +8 up or from −8 down; further: test concentration not given here
[5] = molecular target: Torsin-1A-interacting protein 2 (Homo sapiens) (UniProt Q8NFQ8); experiment: LULL1 binders on small-molecule microarray, primary screen, cell lysate, human LULL1 lysate, 635/667 nm fluorescence (AID 1092); settings: hLULL1 lysate binding, 635 nm fluorescence, higher = more signal;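 further: probe is lysate of COS7 cells overexpressing human LULL1; score merges per-feature 667 nm fluorescence with signal-to-noise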
Torsin-1A-interacting protein 2 (Homo sapiens), sequence (Q8NFQ8 whole entry, looked up): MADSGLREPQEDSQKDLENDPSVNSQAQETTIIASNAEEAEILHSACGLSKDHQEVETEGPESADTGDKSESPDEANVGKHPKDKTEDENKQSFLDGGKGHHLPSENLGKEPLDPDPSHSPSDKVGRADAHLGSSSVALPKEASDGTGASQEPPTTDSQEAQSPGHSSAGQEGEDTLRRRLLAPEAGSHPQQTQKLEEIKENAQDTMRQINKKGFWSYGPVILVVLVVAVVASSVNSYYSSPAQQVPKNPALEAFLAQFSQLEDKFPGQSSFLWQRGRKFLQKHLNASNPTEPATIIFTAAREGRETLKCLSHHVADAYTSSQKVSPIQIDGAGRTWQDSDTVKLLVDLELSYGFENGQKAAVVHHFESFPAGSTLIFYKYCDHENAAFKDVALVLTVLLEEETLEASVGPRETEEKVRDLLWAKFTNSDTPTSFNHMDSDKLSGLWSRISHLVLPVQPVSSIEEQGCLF

[6] = E. coli growth modulation, two-sided OD650, primary screen, E. coli filamentation project, strain DRC41, 24 h (AID 1093); settings: OD650, 24 h, higher = more signal, called active from +8 up or from −8 down;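 further: MC1000 strain lacking acrAB efflux and sulA so SOS filamentation is blocked; test concentration not given here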
[7] = small-molecule microarray binders of probe aLefty2, primary screen, biochemical, biotinylated probe, 635/667 nm fluorescence (AID 1094); settings: higher = more signal;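 further: score merges spot fluorescence near 667 nm with spot signal-to-noise ratio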
[8] = tested on: Noggin (protein binding on small-molecule microarray); experiment: Noggin binders on small-molecule microarray, primary screen, biochemical, 635/667 nm fluorescence (AID 1095); settings: 635 nm fluorescence, higher = more signal;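 further: score merges 667 nm feature fluorescence with signal to noise over triplicate slides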
[9] = molecular target: Neurogenic locus notch homolog protein 3 (Homo sapiens) (UniProt Q9UM47); experiment: NOTCH3 binders on small-molecule microarray, primary screen, biochemical, 635/667 nm fluorescence (AID 1096); settings: NOTCH3 binding, 635 nm fluorescence, higher = more signal
Neurogenic locus notch homolog protein 3 (Homo sapiens), sequence (Q9UM47 whole entry, looked up): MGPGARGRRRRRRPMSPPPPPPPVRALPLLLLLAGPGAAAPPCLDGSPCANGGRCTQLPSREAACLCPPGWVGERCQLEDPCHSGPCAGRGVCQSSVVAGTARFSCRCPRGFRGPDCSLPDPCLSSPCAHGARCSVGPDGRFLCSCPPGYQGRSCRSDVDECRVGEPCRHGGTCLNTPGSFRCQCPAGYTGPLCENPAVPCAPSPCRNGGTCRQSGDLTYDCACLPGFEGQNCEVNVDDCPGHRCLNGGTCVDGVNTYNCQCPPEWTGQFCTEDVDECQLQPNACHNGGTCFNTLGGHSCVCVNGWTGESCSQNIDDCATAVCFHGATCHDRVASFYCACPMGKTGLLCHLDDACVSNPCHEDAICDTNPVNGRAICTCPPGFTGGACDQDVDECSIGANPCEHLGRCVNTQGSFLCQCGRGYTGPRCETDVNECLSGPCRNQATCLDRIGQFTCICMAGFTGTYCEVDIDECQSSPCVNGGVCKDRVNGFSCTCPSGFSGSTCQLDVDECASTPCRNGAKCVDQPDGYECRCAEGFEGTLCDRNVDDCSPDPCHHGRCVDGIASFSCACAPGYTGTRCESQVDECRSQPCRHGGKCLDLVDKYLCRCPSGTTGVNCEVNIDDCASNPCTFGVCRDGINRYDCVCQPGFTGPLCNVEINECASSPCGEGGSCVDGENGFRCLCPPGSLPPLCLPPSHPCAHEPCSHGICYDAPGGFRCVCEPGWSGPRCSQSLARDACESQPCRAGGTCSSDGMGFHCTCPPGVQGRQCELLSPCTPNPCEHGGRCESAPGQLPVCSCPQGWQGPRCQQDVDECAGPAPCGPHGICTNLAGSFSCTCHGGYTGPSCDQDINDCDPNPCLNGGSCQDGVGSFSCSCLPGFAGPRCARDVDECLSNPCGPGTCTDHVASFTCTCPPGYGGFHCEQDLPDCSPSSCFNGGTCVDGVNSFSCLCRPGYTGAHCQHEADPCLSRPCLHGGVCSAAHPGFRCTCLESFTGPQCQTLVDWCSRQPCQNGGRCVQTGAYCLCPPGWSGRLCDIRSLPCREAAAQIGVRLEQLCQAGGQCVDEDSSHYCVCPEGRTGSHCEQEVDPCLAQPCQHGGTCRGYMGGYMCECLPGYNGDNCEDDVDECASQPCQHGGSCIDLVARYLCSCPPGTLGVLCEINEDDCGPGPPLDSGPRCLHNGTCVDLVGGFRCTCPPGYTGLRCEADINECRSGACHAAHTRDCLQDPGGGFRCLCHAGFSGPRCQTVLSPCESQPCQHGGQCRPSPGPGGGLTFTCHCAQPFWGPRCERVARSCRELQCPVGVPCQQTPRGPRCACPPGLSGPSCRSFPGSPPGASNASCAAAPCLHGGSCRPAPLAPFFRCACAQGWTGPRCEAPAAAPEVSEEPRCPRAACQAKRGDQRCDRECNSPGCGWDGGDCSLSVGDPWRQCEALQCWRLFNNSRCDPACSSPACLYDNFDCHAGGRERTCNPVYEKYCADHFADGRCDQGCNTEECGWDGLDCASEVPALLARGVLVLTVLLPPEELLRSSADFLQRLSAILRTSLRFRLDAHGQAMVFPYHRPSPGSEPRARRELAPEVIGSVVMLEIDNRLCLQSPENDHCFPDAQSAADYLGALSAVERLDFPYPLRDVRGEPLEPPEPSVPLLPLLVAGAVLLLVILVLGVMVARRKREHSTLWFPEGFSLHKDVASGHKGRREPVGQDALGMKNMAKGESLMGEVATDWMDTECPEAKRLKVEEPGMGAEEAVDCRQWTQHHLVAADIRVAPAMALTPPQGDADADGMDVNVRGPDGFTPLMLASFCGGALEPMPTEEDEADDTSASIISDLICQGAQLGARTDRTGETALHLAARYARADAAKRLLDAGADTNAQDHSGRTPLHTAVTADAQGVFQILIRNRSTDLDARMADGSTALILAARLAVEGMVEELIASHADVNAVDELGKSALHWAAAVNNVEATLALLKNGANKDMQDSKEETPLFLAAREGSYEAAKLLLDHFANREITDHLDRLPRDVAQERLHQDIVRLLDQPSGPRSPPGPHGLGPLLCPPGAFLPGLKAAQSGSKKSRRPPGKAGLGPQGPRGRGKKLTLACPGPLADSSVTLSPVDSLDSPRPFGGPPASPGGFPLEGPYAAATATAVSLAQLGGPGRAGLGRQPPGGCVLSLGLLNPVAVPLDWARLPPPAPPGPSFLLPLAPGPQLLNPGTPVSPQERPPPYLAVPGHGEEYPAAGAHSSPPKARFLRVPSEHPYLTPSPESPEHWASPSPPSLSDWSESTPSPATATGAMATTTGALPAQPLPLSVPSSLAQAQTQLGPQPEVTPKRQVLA

[10] = small-molecule microarray binders of probe aEGFR, primary screen, biochemical, biotinylated probe, 635/667 nm fluorescence (AID 1097); settings: higher = more signal;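 further: probe is a biotinylated anti-EGFR antibody binding compounds printed on slides; score combines fluorescence near 667 nm and signal to noise of each spot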
[11] = tested on: Plasmodium falciparum Sir2 (PF13_0152, Sir2A); experiment: pfSir2 binders on small-molecule microarrays, primary screen, biochemical, small-molecule microarray, 635 nm fluorescence (AID 1098); settings: small-molecule microarray binding, fluorescence 635 nm; higher = more signal;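 further: score merges spot fluorescence intensity with its signal-to-noise ratio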
[12] = small-molecule microarray binders of probe aDKK1, primary screen, biochemical, biotinylated probe, 635/667 nm fluorescence (AID 1099); settings: higher = more signal;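 further: score merges 667nm spot fluorescence with signal to noise across triplicate slides; reference of the scale not given here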
[13] = small-molecule microarray binders of probe aCHRDL2, primary screen, biochemical, biotinylated probe, 635/667 nm fluorescence (AID 1100); settings: higher = more signal
[14] = splicing luciferase reporter signal modulators, primary screen, spliceosome inhibition project, cell-based, HEK293, splice +/- reporter (AID 1101); settings: luminescence, 24 h, higher = more signal, called active from +8 up or from −8 down;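 further: HEK293 cells carrying a splicing-competent luciferase reporter gene; test concentration not given here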
[15] = molecular target: Fibroblast growth factor 10 (Homo sapiens) (UniProt O15520); experiment: FGF10 binders on small-molecule microarrays, primary screen, biochemical, small-molecule microarray, 635 nm fluorescence (AID 1102); settings: FGF10 binding, fluorescence 635 nm, higher = more signal
Fibroblast growth factor 10 (Homo sapiens), sequence (O15520 whole entry, looked up): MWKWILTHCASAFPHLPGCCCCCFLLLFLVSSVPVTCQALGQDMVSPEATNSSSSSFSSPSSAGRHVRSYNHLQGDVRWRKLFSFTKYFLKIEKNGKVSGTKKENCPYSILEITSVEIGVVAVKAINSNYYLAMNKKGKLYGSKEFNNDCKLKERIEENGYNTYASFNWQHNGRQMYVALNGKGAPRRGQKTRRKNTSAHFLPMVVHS

[16] = tested on: glycogen synthase kinase-3 (GSK3A per assay name; protocol says GSK3B); experiment: GSK3 binders on small-molecule microarrays, primary screen, biochemical, small-molecule microarray, 635 nm fluorescence, GSK3A (AID 1103); settings: small-molecule microarray binding, fluorescence 635 nm; higher = more signal; further: the record names both GSK3A and GSK3B
[17] = molecular target: Epidermal growth factor receptor (Homo sapiens) (UniProt P00533); experiment: EGFR binders on small-molecule microarrays, primary screen, biochemical, small-molecule microarray, 635 nm fluorescence (AID 1104); settings: EGFR binding, higher = more signal;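 further: score merges 667 nm emission intensity with spot signal to noise over triplicate slides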
Epidermal growth factor receptor (Homo sapiens), sequence (P00533 whole entry, looked up): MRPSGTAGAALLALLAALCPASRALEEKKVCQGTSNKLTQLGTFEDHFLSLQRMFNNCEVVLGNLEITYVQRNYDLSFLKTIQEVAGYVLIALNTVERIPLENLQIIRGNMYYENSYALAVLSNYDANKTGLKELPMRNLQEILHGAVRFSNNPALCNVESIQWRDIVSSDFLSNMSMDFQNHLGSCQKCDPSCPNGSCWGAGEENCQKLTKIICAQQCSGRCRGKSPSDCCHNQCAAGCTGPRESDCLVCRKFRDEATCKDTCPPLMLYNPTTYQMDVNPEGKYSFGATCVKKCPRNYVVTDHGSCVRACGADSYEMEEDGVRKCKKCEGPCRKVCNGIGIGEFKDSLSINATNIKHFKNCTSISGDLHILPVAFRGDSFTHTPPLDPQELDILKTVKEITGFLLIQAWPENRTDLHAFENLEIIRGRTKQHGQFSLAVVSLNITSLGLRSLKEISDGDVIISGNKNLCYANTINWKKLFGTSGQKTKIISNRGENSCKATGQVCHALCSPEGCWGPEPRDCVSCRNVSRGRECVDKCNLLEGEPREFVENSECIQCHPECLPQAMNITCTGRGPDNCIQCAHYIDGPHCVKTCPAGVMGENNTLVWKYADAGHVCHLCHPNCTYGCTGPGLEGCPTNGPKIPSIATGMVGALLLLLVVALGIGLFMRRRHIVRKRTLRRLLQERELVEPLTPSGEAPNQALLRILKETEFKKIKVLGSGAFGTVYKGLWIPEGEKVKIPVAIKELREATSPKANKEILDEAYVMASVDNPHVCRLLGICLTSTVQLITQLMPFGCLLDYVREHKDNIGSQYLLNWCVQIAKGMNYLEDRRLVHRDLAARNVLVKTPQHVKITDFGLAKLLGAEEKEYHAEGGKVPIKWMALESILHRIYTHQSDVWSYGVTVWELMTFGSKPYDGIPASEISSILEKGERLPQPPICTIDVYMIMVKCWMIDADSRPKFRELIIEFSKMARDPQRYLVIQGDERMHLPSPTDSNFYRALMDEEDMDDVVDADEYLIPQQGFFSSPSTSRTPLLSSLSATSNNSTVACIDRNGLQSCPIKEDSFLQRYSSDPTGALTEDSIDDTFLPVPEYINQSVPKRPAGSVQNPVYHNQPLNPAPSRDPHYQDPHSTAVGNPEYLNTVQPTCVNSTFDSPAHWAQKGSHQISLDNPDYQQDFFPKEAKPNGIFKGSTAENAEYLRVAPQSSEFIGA

[18] = molecular target: Follistatin-related protein 3 (Homo sapiens) (UniProt O95633); experiment: FSTL3 binders on small-molecule microarrays, primary screen, biochemical, small-molecule microarray, 635 nm fluorescence (AID 1105); settings: FSTL3 binding, higher = more signal;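 further: score merges emission near 667 nm and signal to noise per printed spot across three slides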
Follistatin-related protein 3 (Homo sapiens), sequence (O95633 whole entry, looked up): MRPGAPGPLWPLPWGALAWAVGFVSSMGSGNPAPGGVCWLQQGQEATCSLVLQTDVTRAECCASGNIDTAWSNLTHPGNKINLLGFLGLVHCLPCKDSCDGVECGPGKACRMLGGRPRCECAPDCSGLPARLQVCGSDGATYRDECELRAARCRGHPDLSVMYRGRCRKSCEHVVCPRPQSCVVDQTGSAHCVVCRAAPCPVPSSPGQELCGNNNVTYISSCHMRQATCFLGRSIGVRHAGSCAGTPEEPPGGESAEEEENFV

[19] = molecular target: Dickkopf-related protein 1 (Homo sapiens) (UniProt O94907); experiment: DKK1 binders on small-molecule microarrays, primary screen, biochemical, small-molecule microarray, 635 nm fluorescence scan (AID 1106); settings: DKK1 binding, higher = more signal;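 further: score merges emission near 667 nm with signal to noise over three replicate slides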
Dickkopf-related protein 1 (Homo sapiens), sequence (O94907 whole entry, looked up): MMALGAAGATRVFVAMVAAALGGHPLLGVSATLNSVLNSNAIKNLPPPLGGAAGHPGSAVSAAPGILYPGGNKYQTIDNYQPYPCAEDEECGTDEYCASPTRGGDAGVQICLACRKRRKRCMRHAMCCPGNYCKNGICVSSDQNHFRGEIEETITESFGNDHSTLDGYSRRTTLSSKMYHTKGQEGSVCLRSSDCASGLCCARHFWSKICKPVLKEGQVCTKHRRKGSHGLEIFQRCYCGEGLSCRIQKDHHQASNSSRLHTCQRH

[20] = tested on: Inhibin beta A chain (activin A); experiment: INHBA (activin A) binders on microarrays, primary screen, biochemical, small-molecule microarray, 635 nm fluorescence scan (AID 1107); settings: small-molecule microarray binding, higher = more signal;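 further: mouse activin A protein probed at 4.33 µg/mL on printed slides; score merges bound-protein fluorescence near 667 nm with spot signal-to-noise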

Compound	composite z-score [1]	z-score [2]	z-score [3]	z-score [4]	composite z-score [5]	z-score [6]	composite z-score [7]	composite z-score [8]	composite z-score [9]	composite z-score [10]	composite z-score [11]	composite z-score [12]	composite z-score [13]	z-score [14]	composite z-score [15]	composite z-score [16]	composite z-score [17]	composite z-score [18]	composite z-score [19]	composite z-score [20]
COCCCNC(=O)[C@@]1(Cc2ccccc2)N=C(c2ccc(OCCCO)cc2)O[C@H]1c1ccccc1CN=[N+]=[N-]	1.56	-0.201 (inactive)	0.351 (inactive)	0.463 (inactive)	3.16	1.06 (inactive)	0.277	0.445	1.05	0.163	0.47	1.09	1.32	-0.469 (inactive)	0.807	1.28	-0.105	0.859	-0.172	0.384
CCCCN1CC=CC23O[C@@H]4/C=C\CCCOC(=O)C4[C@H]2C(=O)N(CCCCCO)[C@@H]3C1=O (stereo not given in full)	-1.13	-0.669 (inactive)	-0.392 (inactive)	-0.8 (inactive)	-0.42	-0.769 (inactive)	-0.188	-1.16	-1.02	-0.324	1.29	-0.37	-0.167	1.08 (inactive)	-0.552	-1.34	-1.13	-1.08	-0.443	0.653
COC(=O)[C@@]1(Cc2ccccc2)[C@H]2c3cc(C(=O)N4CCCC4)n(Cc4c(CO)[nH]cc(C)c4=O)c3C[C@H]2CN1C(=O)c1ccccc1	0.138	-0.0602 (inactive)	0.94 (inactive)	0.171 (inactive)	3.18	-0.799 (inactive)	0.539	-0.218	0.12	0.0478	0.893	0.896	1.24	0.796 (inactive)	0.303	0.132	0.113	0.0713	-0.135	1.27
C=C(CCCC)/C(=C/C[C@@H](OC(C)=O)c1ccccc1OCCO)c1cc(C(=O)OC)ccc1OC	0.252	1.03 (inactive)	0.404 (inactive)	-0.358 (inactive)	0.615	0.531 (inactive)	-0.12	0.0643	-0.218	-0.185	0.175	-0.211	-0.271	-0.5 (inactive)	-0.104	0.098	-0.657	-0.458	-0.149	0.864
C=CC1c2cc(O)c(OC)cc2CCN1Cc1cccc(OC(F)(F)F)c1 (stereo not given)	1.22	-26 (active)	-20.2 (active)	-3.13 (inactive)	3.88	0.148 (inactive)	-0.129	-0.0799	-0.344	-0.125	-0.128	-0.0819	0.516	-0.918 (inactive)	-0.438	-0.765	-0.417	0.0396	-0.0102	1.64
O=C1OCCC=C[C@H]2OC34C=CCN(CCN5CCOCC5)C(=O)[C@H]3N(CCCCCO)C(=O)[C@@H]4C12 (stereo not given in full)	1.48	-0.776 (inactive)	-0.0455 (inactive)	-0.379 (inactive)	3.34	0.444 (inactive)	-0.138	0.0669	0.193	-0.158	1.44	-0.235	-0.111	-0.78 (inactive)	-0.35	0.454	-0.509	-0.379	-0.041	-0.309
O=C1C2C=CC(C(O)c3ccc(-c4ccccc4)s3)N(Nc3ccccc3)C2C(=O)N1c1ccccc1 (stereo not given)	1.26	-0.307 (inactive)	1.63 (inactive)	0.355 (inactive)	4.34	-0.579 (inactive)	0.0711	0.182	1.11	-0.0565	1.5	0.753	0.953	1.1 (inactive)	0.722	0.808	-0.0664	1.03	-0.632	0.845
CCCCC(O)C1C=CC2C(=O)N(C)C(=O)C2N1N1CCCCC1 (stereo not given)	0.506	0.882 (inactive)	1.05 (inactive)	1.97 (inactive)	2.84	-1.1 (inactive)	0.365	0.277	0.967	0.197	0.933	0.945	0.743	0.871 (inactive)	0.546	-0.0038	0.229	0.574	0.0003	1.42
COc1ccc([Si](C)(C)[C@@H]2[C@@H](CCn3cc([C@H](O)c4ccccc4)nn3)O[C@]3(C(=O)N(Cc4cccc(N5CCC5=O)c4)c4ccccc43)[C@H]2C)cc1	-0.284	-0.442 (inactive)	1.23 (inactive)	2.14 (inactive)	0.167	-0.546 (inactive)	-0.0956	0.459	-0.468	-0.0267	0.647	-0.386	-0.0143	1.41 (inactive)	0.483	-0.502	0.0403	-0.304	0.589	0.521
O=C1NC(=O)C2C1C=CC(C(O)c1ccc(-c3ccccc3)s1)N2Nc1ccc(Cl)cc1Cl (stereo not given)	0.193	-0.863 (inactive)	-1.76 (inactive)	1.58 (inactive)	3.07	-1.25 (inactive)	0.214	0.23	0.983	-0.106	1.02	-0.214	0.956	0.624 (inactive)	0.227	0.508	0.112	0.992	-0.729	0.959
COCCCNC(=O)[C@]1(Cc2ccccc2)N=C(c2ccc(OCCCO)cc2)O[C@@H]1c1ccccc1CN=[N+]=[N-]	1.55	-2.05 (inactive)	1.05 (inactive)	0.842 (inactive)	3.59	1.03 (inactive)	0.195	0.53	1.08	0.0326	1.24	1.2	1.29	-0.97 (inactive)	1.49	0.98	0.25	0.721	-0.0836	0.608
[N-]=[N+]=NCc1ccccc1[C@@H]1OC(c2ccc(OCCCO)cc2)=N[C@]1(CCS(=O)(=O)c1ccccc1)C(=O)N1CCOCC1	1.54	-0.401 (inactive)	0.144 (inactive)	0.971 (inactive)	3.24	1.7 (inactive)	0.456	0.256	1.07	0.256	1.46	1.27	1.31	-1.56 (inactive)	1.04	1.12	0.117	1.07	-0.242	0.933
OB1C=CCC(CCc2ccccc2)O1 (stereo not given)	-1.12	-1.95 (inactive)	-2.06 (inactive)	-0.762 (inactive)	-1.05	1.96 (inactive)	-0.192	-0.0988	-1.12	-0.211	1.57	-0.246	0.0796	-0.817 (inactive)	-0.184	-0.428	0.0835	-0.544	-0.191	1.67
CC(C)(C)OC(=O)CC[C@@]1(C(=O)N2CCCCC2)N=C(c2ccc(OCCCO)cc2)O[C@@H]1c1ccccc1	1.54	-1.23 (inactive)	-0.76 (inactive)	-0.95 (inactive)	3.52	-0.223 (inactive)	0.0215	0.318	1.12	-0.0053	1.74	0.555	0.452	0.0826 (inactive)	1.46	1.3	0.197	0.858	-0.219	0.6
O=C(NC1CC1)[C@@H]1c2ccccc2C(=O)N(Cc2cc(F)cc(C(F)(F)F)c2)[C@H]1c1ccc(CO)cc1	1.35	-1.02 (inactive)	-1.15 (inactive)	-0.926 (inactive)	2.85	-0.213 (inactive)	0.0351	0.235	-0.418	-0.177	1.62	-0.284	0.447	0.191 (inactive)	-0.216	0.296	-1.18	-0.317	-0.666	-0.142
COC(=O)[C@@]1(Cc2ccccc2)[C@H]2c3cc(C(=O)N(C)C)n(CCc4c[nH]c5ccc(O)cc45)c3C[C@H]2CN1C(=O)c1ccccc1	0.937	-1.09 (inactive)	1.25 (inactive)	0.405 (inactive)	3.11	0.488 (inactive)	0.583	0.626	0.751	-0.0234	0.0625	0.665	1.2	-1.99 (inactive)	0.288	0.435	0.121	0.594	-0.0414	1.3
CCCCCCc1nc(-c2ccc(-c3ccc(Cl)c(Cl)c3)o2)cc2c1[Si](C(C)C)(C(C)C)O[C@H]2c1ccccc1	0.287	-0.124 (inactive)	-0.45 (inactive)	-1.35 (inactive)	0.424	0.488 (inactive)	-0.196	0.0792	-0.34	-0.249	0.0593	-0.294	0.0787	-0.112 (inactive)	-0.515	-1.26	-0.287	-0.737	0.0981	0.62
COC(=O)[C@@]1(Cc2ccc(OC)cc2)[C@H]2c3cc(C(=O)N4CCCC4)n(Cc4nc5ccccc5[nH]4)c3C[C@H]2CN1C(=O)c1ccccc1	0.661	-0.0237 (inactive)	0.955 (inactive)	2.07 (inactive)	3.73	0.138 (inactive)	0.759	-0.214	1.05	0.225	1.36	1.48	1.34	-1.29 (inactive)	0.77	0.54	0.206	1.05	-0.49	1.28
COC(=O)C(CC#Cc1ccc2c(c1)[C@]1(C(=O)N2)[C@H](c2ccccc2OCCO)N2[C@H](c3ccccc3)[C@H](c3ccccc3)OC(=O)[C@H]2[C@@H]1C(N)=O)C(=O)OC	1.27	1.31 (inactive)	-0.117 (inactive)	3.7 (inactive)	2.93	1.13 (inactive)	1.11	0.0814	0.895	0.656	1.54	1.45	0.862	-3.57 (inactive)	0.376	1	0.241	0.412	-0.221	0.693
